Assay outcomes (PubChem)
An excerpt weighted towards active compounds, which were near 3.8% of everything screened.
HepG2 tox: qHTS for Inhibitors of TGF-b: Cytotox Counterscreen; hit rate 0.76% among 410,000; HepG2 CAGA-GFP viability, ATP luminescence, 18 h; Potency, µM (top dose mostly 46.1 µM), inactives show at the highest dose activity change, negative = cytotoxicity, hits mostly cytotoxic
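CellTiter-Glo luminescence gave cytotoxicity after 18 hours at 37 degrees C. The cells were HepG2 CAGA-GFP in 1% FBS DMEM, stimulated with 500 pg/mL TGF-beta after compound addition. %Activity was normalised to no-cell wells (complete cell-killing) and DMSO (no toxicity), and curves were fitted and classified.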
TGFb SMAD3 inh: qHTS for Inhibitors of TGF-b | AID 588855, 2011 | HepG2 CAGA-GFP TGF-b/SMAD3 reporter, GFP fluorescence, 18 h; TGF-beta stimulated, 500 pg/mL final | Potency, µM (highest dose often 46.1 µM), inactives show at the highest dose activity, negative = inhibition, actives largely listed as inhibitors | hit rate 1.2% among 410,000; also: % is scaled to controls: 0 for no effect and ±100 for the full control effect; nearly all actives have a fitted effect of over 65% in size
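First, reporter cells (HEPG2 CAGA-GFP) rested 2 h at 37 degrees C. Next, compounds were pinned in and TGF-beta added to 500 pg/mL final. After 18 h, GFP was imaged per cell and summed per well.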
ATXN2 expr inh: Primary qHTS for Inhibitors of ATXN expression. Potency, µM (highest dose often 57 µM), for inactives: top-dose activity change, negative = inhibition, actives largely listed as inhibitors. hit rate 0.72% among 360,000. HEK-293 ATXN2-luciferase reporter, luminescence, 24 h. AID 1745845, 2022; also: % is scaled to controls: 0 for no effect and ±100 for the full control effect; nearly all actives have a fitted effect of over 55% in size
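ATXN2-luciferase reporter cells (luciferase flanked by upstream and downstream ATXN2 gene portions) were treated 24 h at 37 °C with compounds at up to 57 uM. SteadyGlo luminescence gave expression; GF-AFC fluorescence gave viability.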
HT1080 IDH1KD tx: qHTS for induction of synthetic lethality in tumor cells producing 2HG: qHTS for the HT-1080-IDH1KD cell line; HT-1080 IDH1 knockdown viability, ATP luminescence, 48 h; hit rate 2% among 360,000; Potency, µM (titrated, usually from 46.1 µM), for the others: at the highest dose activity, negative = toxicity, actives largely listed as cytotoxic;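 also: 0% = DMSO wells and -100% = cell-free medium wells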
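Viability of IDH1-knockdown HT-1080 fibrosarcoma cells was assessed by CellTiter-Glo after 48 h at 37 °C with titrated compound; concentration-effect curves were classified by fit quality and response size.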
HT1080-NT tox: qHTS for induction of synthetic lethality in tumor cells producing 2HG: qHTS for the HT-1080-NT fibrosarcoma cell line | HT-1080-NT fibrosarcoma viability, CellTiter-Glo ATP luminescence, 48 h | hit rate 1.6% among 360,000 | Potency, µM (doses to about 46.1 µM), inactives show at the top dose activity, negative = less viability, hits mostly cytotoxic | AID 686970, 2013;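 also: NT is the 2HG producing partner of a matched IDH1 knockdown line; 0% = DMSO-treated cells and -100% = media-only wells without cells; nearly all actives have a fitted effect of over 55% in size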
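A 48-hour cytotoxicity screen used HT-1080-NT cells plated 2 hours before compound delivery. ATP-based CellTiter-Glo luminescence measured viability, normalized to DMSO and no-cell controls.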
S2 tox: Viability Counterscreen for Primary qHTS for Inhibitors of ATXN expression | Potency, µM (titrated, usually from 56.7 µM), hits mostly cytotoxic | hit rate 0.49% among 400,000 | S2 cells (HEK-293 line with an ATXN2-luciferase reporter) viability, CellTiter-Fluor protease fluorescence, 24 h; also: nearly all actives have a fitted effect of over 40% in size
Starred values were filed as active, the others as inactive; [ ] = remark or other dose. Calls follow the shape of the dose curve; as a rule, active = well fitted curve in the direction sought with a large enough effect; inconclusive = small, poorly fitted or top-dose-only effect, or another doubt; inactive = no such curve, though single readings can be large; an effect the other way counts as inactive or inconclusive. Potency is read from the fitted curve at half-maximal effect.

For CCOC(=O)C(C)Oc1cccc2c(=O)n(CC(=O)NCc3ccc(F)cc3)ccc12 (stereo not drawn) the results were HepG2 tox 4.4%, TGFb SMAD3 inh 0.3%, HT1080 IDH1KD tx 0.581µM*, HT1080-NT tox inconclusive and S2 tox inconclusive.
For CCOC(=O)c1c(C)oc2ncnc(Nc3cc(Cl)ccc3OC)c12 the results were HepG2 tox 4.1%, TGFb SMAD3 inh 1.0%, ATXN2 expr inh 11.2% and S2 tox inactive.
COc1ccccc1CC(Cc1nc2ccccc2[nH]1)c1nc2ccccc2[nH]1 (stereo not drawn) was read as HepG2 tox -6.4%, TGFb SMAD3 inh -29.4%, ATXN2 expr inh -20.7%, HT1080 IDH1KD tx inconclusive, HT1080-NT tox -5.0% and S2 tox inconclusive.
`CC(C)c1ccc(NC(=O)Nc2cnccn2)cc1` gave HepG2 tox 10.4%, TGFb SMAD3 inh 0.0%, ATXN2 expr inh 9.4%, HT1080 IDH1KD tx 14.6µM*, HT1080-NT tox inconclusive and S2 tox inactive.
For O=C1C(N2CCOCC2)=C(n2nnc3ccccc32)C(=O)c2ccccc21 the results were HepG2 tox 14.1µM*, TGFb SMAD3 inh inconclusive, ATXN2 expr inh 22.4µM*, HT1080 IDH1KD tx 16.4µM*, HT1080-NT tox 11.6µM* and S2 tox 20µM*.
CC(C)n1cc(CN2CCCC(C(=O)Nc3cccc(-c4cc5ccccc5[nH]4)c3)C2)cn1 (stereo not drawn) was read as HepG2 tox -102.7%, TGFb SMAD3 inh inconclusive, ATXN2 expr inh 28.2µM*, HT1080 IDH1KD tx inconclusive, HT1080-NT tox 20.6µM* and S2 tox inconclusive.
For COc1ccc(C2c3c(n(C)c4ccccc34)C(=O)N2CC(=O)Nc2ccc(Cl)cc2)cc1 (stereo not drawn) the results were HepG2 tox -28.6% and TGFb SMAD3 inh 2.51µM*.
Cc1ccc2nc(-c3cccc(Cl)c3)c(Cc3ccccc3)n2c1 was read as ATXN2 expr inh inconclusive, HT1080 IDH1KD tx -9.9%, HT1080-NT tox 3.3% and S2 tox inconclusive.
For Cc1ccc(C2CC(=O)Nc3cc4c(cc32)OCCO4)cc1Br (stereo not drawn) the results were HepG2 tox -38.0%, TGFb SMAD3 inh 12.6µM*, ATXN2 expr inh -17.6% and S2 tox inactive.
O=C1OC(c2ccc(F)cc2)CC1CN1CCOCC1 (stereo not drawn) was read as HepG2 tox 2.7%, TGFb SMAD3 inh 38.5%, ATXN2 expr inh 0.0%, HT1080 IDH1KD tx 16.4µM*, HT1080-NT tox inconclusive and S2 tox inactive.
Cc1ccc(N2CC(NC(=O)C3CC3)CC2=O)cc1C (stereo not drawn) was read as HepG2 tox 0.0% and TGFb SMAD3 inh -3.0%.
CC(NC(=O)C1CCOCC1)c1nnc2n1CCN(Cc1ccc3ccccc3c1)CC2 (stereo not drawn) was read as S2 tox inactive.
Screening Cc1cc2nc(/C(C#N)=C/c3ccncc3)[nH]c2cc1C returned HepG2 tox -21.6%, TGFb SMAD3 inh -26.8%, ATXN2 expr inh 3.2%, HT1080 IDH1KD tx 23.1µM*, HT1080-NT tox inconclusive and S2 tox inactive.
For Cc1cc(NC(=O)COC(=O)C(Nc2ccc(C(F)(F)F)cc2Cl)C(C)C)no1 (stereo not drawn) the results were HepG2 tox -55.3%, TGFb SMAD3 inh inconclusive, ATXN2 expr inh inconclusive, HT1080 IDH1KD tx inconclusive, HT1080-NT tox 18.4µM* and S2 tox inconclusive.
Cc1c(O)c2c(c(C(=O)/C=C/c3ccccc3)c1O)OC(C)(C)C=C2 was read as HepG2 tox -44.7% and TGFb SMAD3 inh 11.2µM*.
c1ccc(COc2cccc(-c3cc4nc(NCCOc5ccccc5)ccn4n3)c2)cc1 was read as HepG2 tox -28.9%, TGFb SMAD3 inh inconclusive, ATXN2 expr inh 5.0%, HT1080 IDH1KD tx inconclusive, HT1080-NT tox inconclusive and S2 tox inactive.
Screening O=C1c2ccccc2-c2cccnc21 returned HepG2 tox -8.1%, TGFb SMAD3 inh -8.3%, ATXN2 expr inh -6.3%, HT1080 IDH1KD tx -2.6%, HT1080-NT tox -2.7% and S2 tox inactive.
CNC(=O)c1cnn(-c2nc(N)c3ncn([C@@H]4O[C@H](CO)[C@@H](O)[C@H]4O)c3n2)c1 was read as ATXN2 expr inh -9.5% and S2 tox inactive.
COc1ccc(/C=N/NC(=O)c2cc3c(OC)ccc(OC)c3[nH]2)cc1O was read as HepG2 tox -57.9%, TGFb SMAD3 inh inconclusive, ATXN2 expr inh 0.0%, HT1080 IDH1KD tx 0.411µM*, HT1080-NT tox 2.31µM* and S2 tox inactive.
`O=C(Nc1ccccc1)Nc1ccc2ncoc2c1` gave HepG2 tox 0.251µM*, TGFb SMAD3 inh 1.2%, ATXN2 expr inh 43.7%, HT1080 IDH1KD tx -0.3% and HT1080-NT tox 1.9%.
CCOc1ccc(NCc2cccn2-c2nnc(N3CCC(C(=O)NCCOC)CC3)s2)cc1 was read as HepG2 tox -3.7%.
Screening NC(Cc1ccc(C(F)(F)F)cc1)c1csc(NC(=O)Nc2ccccc2Cl)n1 (stereo not drawn) returned HepG2 tox -97.6%, TGFb SMAD3 inh inconclusive, ATXN2 expr inh inconclusive, HT1080 IDH1KD tx inconclusive, HT1080-NT tox 14.6µM* and S2 tox inconclusive.
`Cc1ccc(CN2C[C@@H](Sc3nc(C)cc(C)n3)C[C@H]2C(=O)N2CCN(c3ccccc3F)CC2)cc1` gave S2 tox inactive.
For CS(=O)(=O)c1ccc(Sc2nc3ccccc3[nH]2)c([N+](=O)[O-])c1 the results were HepG2 tox -3.3%, TGFb SMAD3 inh inconclusive, ATXN2 expr inh 25.4%, HT1080 IDH1KD tx -3.9%, HT1080-NT tox -0.6% and S2 tox inactive.
`O=C(Nc1ccccc1)Nc1ccc(C(=O)N2CCCC2)cc1` gave HepG2 tox -62.5%, TGFb SMAD3 inh 25.6%, ATXN2 expr inh inconclusive, HT1080 IDH1KD tx 11.6µM*, HT1080-NT tox inconclusive and S2 tox inactive.
For COc1ccc(CC2=NN3C([C@@H](CCc4ccccc4)[C@@H](C)O)=NC(C)C3C(=O)N2)cc1OC (stereo partly drawn) the results were ATXN2 expr inh 42.7%.
